High-throughput results: PubChem, several laboratories
Shown are actives, neighbours in structure and some others; about 5% of the full set was active somewhere.
SENP7 inh – SENP7 protease inhibition; 1.5% of 330,000 active; recombinant SENP7, Z-RLRGG-aminoluciferin luminescence, 40 min; Q9BQF6; inhibition, % at 5 µM;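 active = inhibition above about 50% at the single test dose, limit read from the data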;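 also: plate controls were DMSO with enzyme for no effect and no enzyme buffer wells for full effect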
Target sequence (Q9BQF6 706-1050 limits assumed): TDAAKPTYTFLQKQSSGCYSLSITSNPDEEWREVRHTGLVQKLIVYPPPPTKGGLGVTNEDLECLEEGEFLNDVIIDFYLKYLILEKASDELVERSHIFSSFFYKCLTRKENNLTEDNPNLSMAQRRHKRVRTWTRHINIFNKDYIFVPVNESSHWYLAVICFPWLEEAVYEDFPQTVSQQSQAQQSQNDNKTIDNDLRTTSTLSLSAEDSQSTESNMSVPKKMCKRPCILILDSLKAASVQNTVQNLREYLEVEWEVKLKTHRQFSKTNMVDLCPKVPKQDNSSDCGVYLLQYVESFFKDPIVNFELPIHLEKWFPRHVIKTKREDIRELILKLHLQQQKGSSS
EBI2 block – EBI2 (human) antagonism; P32249; AID 651636; inhibition, % at 5 µM; EBI2 beta-arrestin recruitment, luminescence, 7a,25-OHC stimulated; 0.81% of 360,000 active; in the data active = inhibition above about 38%;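 also: enzyme fragment complementation signal reports receptor beta-arrestin coupling in cells; 0% = agonist plus DMSO wells and 100% = wells without agonist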
SENP8 block-1 – SENP8 (human) protease inhibition; Q96LD8; recombinant SENP8, Nedd8 substrate fluorescence; inhibition, % at 20 µM; 0.64% of 360,000 active; AID 602440; in the data active = inhibition mostly above about 40%, no sharp cut-off; inactive = mostly below about 27%
SENP8 block-2 – blocks the human protease SENP8. purified SENP8, Z-RLRGG-aminoluciferin cleavage, luminescence. inhibition, % at 10 µM. 1.2% of 330,000 active. Q96LD8; in the data active = inhibition above about 50%
SENP6 block – blocks the human protease SENP6; Recombinant SENP6 catalytic domain, aminoluciferin luminescence; inhibition, % at 10 µM; 1.8% of 330,000 active;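 active = inhibition above about 50% at the single tested dose, limit read from the data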;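 also: plate controls were DMSO wells with enzyme for no effect and DMSO wells lacking enzyme for full effect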
AHR activator – activators of human aryl hydrocarbon receptor | AHR-responsive luciferase reporter cells, luminescence | 2.5% of 320,000 active | P35869 | activation, % at 5 µM; in the data active = activation above about 47%;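 also: 0% = vehicle wells and 100% = reference agonist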
SENP8 confirm – human SENP8 inhibition, confirmed | 40% of 6,200 active | inhibition, % at 12.5 µM | AID 488912 | shares compounds with SENP7 inh | Recombinant SENP8, Z-RLRGG-aminoluciferin luminescence, 60 min;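 active = mean inhibition across replicates above about 50%, limit read from the data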
SENP6 confirm – human SENP6 inhibition, confirmed; shares compounds with SENP7 inh; recombinant SENP6, Z-RLRGG-aminoluciferin luminescence; inhibition, % at 12.5 µM; 58% of 6,200 active; AID 488915
SENP7 conf – confirmation of human SENP7 protease inhibitors; shares compounds with SENP7 inh; recombinant SENP7, Z-RLRGG-aminoluciferin luminescence, 40 min; inhibition, % at 12.5 µM; 69% of 6,200 active
Casp3 SENP sel – selectivity test for SENP inhibitors: human caspase-3 inhibition | shares compounds with SENP7 inh | purified caspase-3, Z-DEVD-aminoluciferin luminescence, 60 min | inhibition, % at 12.5 µM | 60% of 6,200 active | AID 488918;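 active = mean inhibition above about 50%, limit read from the data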;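 also: plate controls were enzyme with DMSO for no effect and wells without caspase-3 for full effect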
Target sequence (P42574 28-227 limits assumed): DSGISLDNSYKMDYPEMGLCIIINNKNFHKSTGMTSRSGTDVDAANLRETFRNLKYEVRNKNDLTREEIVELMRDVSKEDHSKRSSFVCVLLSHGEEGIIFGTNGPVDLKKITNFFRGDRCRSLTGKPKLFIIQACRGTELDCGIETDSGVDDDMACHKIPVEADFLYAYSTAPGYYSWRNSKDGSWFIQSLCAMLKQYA
SENP luc ctr – luminescence interference (SENP counter-screen) | shares compounds with SENP7 inh | AID 488919 | inhibition, % at 12.5 µM | Pre-incubated SENP8/Z-RLRGG-aminoluciferin, luciferase luminescence interference | 39% of 6,200 active;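 active = mean inhibition above about 50% when retested at one dose, limit read from the data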;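 also: plate controls were DMSO wells with completed reaction for no effect and substrate without enzyme for full effect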
Starred values were filed as active, the others as inactive; nt = not tested or not shown.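 The calls were made as follows, unless noted: active = mean inhibition above about 50% in the one-dose retest (limit read from the data); inactive = the rest.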

SMILES | SENP7 inh | EBI2 block | SENP8 block-1 | SENP8 block-2 | SENP6 block | AHR activator | SENP8 confirm | SENP6 confirm | SENP7 conf | Casp3 SENP sel | SENP luc ctr
COc1ccc(OC)c(C(=O)COC(=O)c2cccnc2Cl)c1 | 2 | -8 | -98 | -4 | -12 | 0 | nt | nt | nt | nt | nt
O=C(/C(=N/N=C/c1ccc(O)c(O)c1O)c1ccccc1)c1ccccc1 | 0 | -1 | 30 | 3 | 8 | -1 | nt | nt | nt | nt | nt
Cc1cc(O)c(/C=N/Nc2cccc(Cl)c2)c(=O)o1 | 20 | -4 | -106 | 66* | 70* | 23 | 71* | 71* | 89* | 87* | 56*
Cc1ccc(-c2cc3onc(-c4ccccc4)c3c(=O)n2C)cc1 | 96* | 21 | 4 | 92* | 93* | -7 | 3 | 10 | 7 | 46 | 0
Cc1ccc(/C=C/c2nnc(-c3ccc(C)cc3)o2)cc1 | 7 | 25 | -284 | 7 | 31 | -2 | nt | nt | nt | nt | nt
COc1ccc(-c2cc3ncc(C(C)=O)c(C)n3n2)cc1 | 34 | -2 | -395 | -24 | -8 | 2 | nt | nt | nt | nt | nt
COc1ccccc1NC(=O)/C=C/c1ccc2c(c1)OCO2 | 68* | 6 | 2 | 65* | 73* | 8 | 78* | 75* | 93* | 73* | 36
Cc1nn(C)c2c1NC(=O)CS2 | nt | -2 | 11 | nt | nt | nt | nt | nt | nt | nt | nt
COc1ccc2nc(/C=N/NC(=O)[C@H](C)NC(=O)OC(C)(C)C)ccc2c1 | 0 | nt | nt | -4 | -5 | 23 | nt | nt | nt | nt | nt
O=C(COC(=O)c1cccnc1Cl)c1ccc(Cl)cc1Cl | 67* | -5 | 7 | -3 | 85* | 4 | 45 | 36 | 88* | 78* | 74*
O=C(Oc1ccc(/C=N/O)cc1)c1ccccc1Cl | 71* | -10 | -6 | 63* | 86* | -2 | 81* | 77* | 94* | 77* | 75*
CN(C)c1ccc(C(C(=O)NC2CCCCC2)N(Cc2ccco2)C(=O)c2snc(C(N)=O)c2N)cc1 (configuration not stated) | 3 | -48 | -65 | 6 | 0 | 2 | nt | nt | nt | nt | nt
Oc1ccc(-c2csc(Nc3ccccn3)n2)cc1O | 37 | 1 | -11 | 61* | 87* | 31 | 78* | 79* | 92* | 49 | 81*
Brc1ccc2[nH]c3c(c2c1)CCC3 | -11 | 4 | -6 | -7 | -24 | 11 | nt | nt | nt | nt | nt
O=C(Nc1ccc2c(c1)CCC2)Nc1ccc(F)cc1F | 70* | -1 | 10 | -19 | 3 | 4 | 11 | 14 | 41 | 28 | 8
O=C(O)Cc1ccc2oc(-c3ccccn3)nc2c1 | 2 | 3 | 8 | 2 | -7 | -3 | nt | nt | nt | nt | nt
Cc1cc(C(=O)N/N=C/c2c(C)nn(-c3ccccc3)c2C)c(C)o1 | 36 | -9 | 25 | 35 | 50* | 5 | 34 | 25 | 60* | 55* | 23
CCCCSc1ccc2nc(-c3ccc(C#N)cc3)cn2c1 | -3 | 17 | -500 | -7 | -6 | -5 | nt | nt | nt | nt | nt
O=c1ccc(Cl)cn1Cc1ccccc1F | 7 | -8 | -4 | -6 | 7 | 2 | nt | nt | nt | nt | nt
COc1cccc(NC(=O)C(=S)NC2CCCCC2)c1 | 52* | 2 | 19 | 10 | -26 | 19 | 59* | 65* | 84* | 48 | 33
Cc1cc(C(=O)Nc2ccccc2)oc1C | 49 | -7 | 25 | 42 | 64* | 0 | 58* | 55* | 87* | 83* | 61*
Fc1ccc(-c2ccc(Nc3cccc(F)c3)nn2)cc1 | 4 | 17 | 6 | -4 | -8 | -6 | nt | nt | nt | nt | nt
CCOc1ccc(CCNS(=O)(=O)c2c(C)nc3sccn3c2=O)cc1OCC | nt | -4 | -5 | nt | nt | nt | nt | nt | nt | nt | nt
O=c1oc(-c2ccco2)nc2ccccc12 | -11 | 3 | -16 | -11 | -29 | 0 | nt | nt | nt | nt | nt
COc1cccc(C(=O)OCC(=O)c2ccc(Br)s2)c1 | 40 | 11 | 4 | 25 | 54* | 3 | 53* | 49 | 78* | 36 | 21
SMILES | SENP7 inh | EBI2 block | SENP8 block-1 | SENP8 block-2 | SENP6 block | AHR activator | SENP8 confirm | SENP6 confirm | SENP7 conf | Casp3 SENP sel | SENP luc ctr
O=c1cc(-c2ccc(OCc3ccccc3)cc2)oc2cc(OCc3ccccc3)cc(OCc3ccccc3)c12 | 9 | -16 | -342 | nt | nt | nt | nt | nt | nt | nt | nt
COc1cccc(C(=O)Oc2ccc(/C=N/Nc3ccc(C(=O)O)cc3)cc2OC)c1 | 4 | -7 | -121 | 31 | 52* | 2 | 57* | 50 | 66* | 13 | 34
COc1ccc(CC(=O)NNC(=O)COc2ccc(F)cc2)cc1S(=O)(=O)N1CCOCC1 | -10 | -8 | 13 | -12 | -20 | 3 | nt | nt | nt | nt | nt
COc1ccc(NC(=O)c2cccc(OC(F)F)c2)cc1Cl | 80* | 4 | 12 | 64* | 76* | 49* | 9 | 76* | 94* | 60* | 68*
COc1cc(OC)c(OC)cc1CNC(=O)c1ccc(S(=O)(=O)N2CCCCC2)cc1 | -14 | -11 | 20 | -7 | -3 | -1 | nt | nt | nt | nt | nt
O=C(COC(=O)c1ccc(Br)o1)NCc1ccc2c(c1)OCO2 | -3 | -11 | 8 | -6 | 2 | -1 | nt | nt | nt | nt | nt
Cc1nc(-c2coc3cc(OCC(=O)O)ccc3c2=O)cs1 | 2 | -8 | -22 | 31 | 65* | -15 | 57* | 54* | 86* | 88* | 63*
CCOC(=O)c1cccc(NC(=O)c2ccc3c(c2)OCO3)c1 | 45 | 8 | 14 | 24 | 60* | -4 | 51* | 47 | 74* | 54* | 38
CN1C2C=C3C(C#N)=C(N)C(C#N)(C#N)[C@@H](c4ccc(Cl)cc4)[C@@H]3C1CC2 (some centres not stated) | 7 | 32 | -470 | 8 | 12 | 40 | nt | nt | nt | nt | nt
CNS(=O)(=O)c1cc(NC(=O)CCNC(=O)c2ccco2)ccc1C | 2 | -2 | 9 | 7 | 3 | -1 | nt | nt | nt | nt | nt
Cc1ncoc1C(=O)Nc1cccc(Cl)c1 | 64* | -6 | 7 | 35 | 50* | 11 | 60* | 58* | 86* | 80* | 57*
